Experimental data published in PubChem BioAssay (Tox21).
Records with an inconclusive call do not appear. A number with no mark means an inactive call. Calls follow the shape of the full dose curve.

test: qHTS assay to identify small molecule agonists of the endoplasmic reticulum stress response signaling pathway - cell viability counter screen (AID 1159517); conditions: ESRE-bla HeLa viability, CellTiter-Glo luminescence, 5 h; series mostly up to 61 µM; activity change, negative = cytotoxicity: at the top concentration; also: nearly all actives have a fitted effect of over 50% in size
Source text: U.S. Tox21 Program National Center for Advancing Translational Sciences [NCATS] NIH Chemical Genomics Center [NCGC] U.S. Environmental Protection Agency [EPA] National Institutes of Environmental Health Sciences [NIEHS] National Toxicology Program [NTP] U.S. Food and Drug Administration [FDA] Tox21 Assay Overview: Endoplasmic Reticulum (ER) plays an important role in cellular signaling, protein folding/maturation, stress response, lipid biosynthesis, calcium storage and release etc. Under stress conditions, proteins in ER misfold or unfold, and leading to the expression of ER stress responsive genes. ER stress has been associated with a variety of pathophysiological conditions such as cancer, inflammation, neurodegenerative diseases, diabetes, ischemic heart disease etc. To identify the compounds that induce ER stress response, an ER stress reporter cell line, CellSensor ESRE-bla HeLa (Life Technologies, Carlsbad, CA) containing a beta-lactamase reporter gene under control of the Endoplasmic reticulum Stress Response Element (ESRE) was used to screen Tox21 10K compound library. The cytotoxicity of the Tox21 compound library against the ESRE-bla HeLa cell line was tested in parallel by measuring cell viability using the CellTiter-Glo assay in the same wells.
Tox21 Assay Protocol Summary: ESRE-bla HeLa cells were dispensed at 1,500 cells/6 uL of assay medium per well into black wall/clear-bottom 1536-well plates using a Multidrop Combi (ThermoFisher Scientific, Waltham, MA) dispenser. After the assay plates were incubated at 37 C and 5% CO2 for an overnight, 23 nL of compounds dissolved in DMSO, positive controls or DMSO only was transferred to the assay plate by a Pintool station (Kalypsys, San Diego, CA). The assay plates were incubated at 37 C and 5% CO2 for 5 hr. One uL of LiveBLAzer B/G FRET substrate (Life Technologies) was added using a FRD (Flying Reagent Dispenser, Aurora Discovery, San Diego, CA) and the plates were incubated at room temperature for 2 hr. Fluorescence intensity (405 nm excitation, 460 nm and 530 nm emissions) was measured using an Envision plate reader (PerkinElmer, Shelton, CT). For cytotoxicity, 4 ul/well of CellTiter-Glo reagent was added into the assay plates using an FRD. After 30 min incubation at room temperature, the luminescence intensity was measured using a ViewLux plate reader (PerkinElmer).
% is scaled to controls: 0 for no effect and ±100 for the full control effect.

| Compound | activity change, negative = cytotoxicity |
| --- | --- |
| CCCNCC(O)COc1ccccc1C(=O)CCc1ccccc1 (stereo not given) | 9.11% |
| Nc1cccc(S(=O)(=O)c2cccc(N)c2)c1 | -3.09% |
| O=C(O)c1ccc(S(=O)(=O)O)cc1C(=O)O | -8.73% [at 78.8 µM] |
| CCOC(=O)C(F)(F)F | -4.66% |
| CC1OC(=O)C(C)OC1=O (stereo not given) | 2.68% |
| Cc1nn(C)c(Oc2ccccc2)c1/C=N/OCc1ccc(C(=O)OC(C)(C)C)cc1 | -5.11% |
| COc1ccc(-c2nc3ccc(C4=NNC(=O)CC4C)cc3[nH]2)cc1 (stereo not given) | 2.33% |
| CCCCOC(=O)CCCCCCCC(=O)OCCCC | 0.678% |
| CN(C)CCN(Cc1ccccc1)c1ccccn1 | -5.29% |
| CCCCC/C=C\C/C=C\CCCCCCCC(=O)NC(C)c1ccccc1 (stereo not given) | -6.68% |
| CCCCCCCCCCCCCCOS(=O)(=O)O | -29.2% |
| C=CC(=O)OCCOc1ccccc1 | -18.8% |
| C=C(C)C(=O)OCC | 15.7% [at 78.8 µM] |
| COS(=O)(=O)C(F)(F)F | -25.5% [at 78.8 µM] |
| NCC(=O)O | 2.2% [at 28.5 µM] |
| c1cc(CCCc2ccncc2)ccn1 | -8.71% |
| NCC(=O)CCC(=O)O | -0.665% |
| C=C1[C@H]2CC[C@@H]3[C@H]2C(C)(C)CCC[C@]13C | -7.66% |
| CC/C=C\CCOC(=O)CC | 24% |
| O=S(c1cc(Cl)cc(Cl)c1O)c1cc(Cl)cc(Cl)c1O | -8.81% |

| Compound | activity change, negative = cytotoxicity |
| --- | --- |
| O=[N+]([O-])c1ccc(NCCO)c(OCCO)c1 | -22.4% |
| OCCNCc1ccccc1 | -2.73% |
| CN1CCC(=C2c3ccccc3Sc3ccccc32)CC1 | -7.46% |
| C#Cc1cccc(Nc2ncnc3cc(OCCOC)c(OCCOC)cc23)c1 | -1.07% |
| Cc1cc(N)c2cc(NC(=O)Nc3ccc4nc(C)cc(N)c4c3)ccc2n1 | -39.4% |
| COc1ccc(C(=O)N2CCN(CC(=O)N3CCOCC3)CC2)cc1 | 4.43% |
| C/C=C/C=C/CO | 19.2% |
| O=[N+]([O-])c1ccc2[nH]ncc2c1 | 7.74% |
| CN1CCC(N(Cc2cccs2)c2ccccc2)CC1 | -14% |
| CC(C)(C)OCC1CO1 (stereo not given) | 5.79% [at 78.8 µM] |
| COc1cc2c(cc1OC)C(C(C(=O)N(CCc1ccc(OC)c(OC)c1OC)CCc1ccc(OC)c(OC)c1OC)c1ccccc1)=NCC2 (stereo not given) | -14.9% |
| C[C@@H]1C[C@H]2[C@@H]3CCC4=CC(=O)C=C[C@]4(C)[C@@]3(F)[C@@H](O)C[C@]2(C)[C@@]1(O)C(=O)COC(=O)c1ccncc1 | -6.84% |
| O=C(Nc1ccc(S(=O)(=O)N2CCOCC2)cc1)c1cc(Cl)ccc1NS(=O)(=O)c1ccc(Cl)s1 | -5.86% |
| COc1ccc2cccc(CCNC(C)=O)c2c1 | 12.7% |
| CCN(CC)CCNC(=O)c1cc(Br)c(N)cc1OC | -8.09% |
| CCCCCCCCCCCCN1CCCCCC1=O | -26.4% |
| CCCCCCCCCCCCCCCCCCOS(=O)(=O)O | -28.2% |
| CCO[C@H](Cc1ccc(OCCc2ccc(OS(C)(=O)=O)cc2)cc1)C(=O)O | -0.667% |
| CCOc1ccc(N)c([N+](=O)[O-])c1 | -7.18% |
| CCCCCCCCCc1ccc(OCCOCCO)cc1 | 14.4% [at 28.5 µM] |
